Test results taken from PubChem BioAssay.
Results filed as inconclusive are left out. The source made the active and inactive calls.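 The calls were made as follows, unless noted: active = Her2 level under about 52% in both replicate screens, with viability over 70% of control (limit read from the data); inconclusive = Her2 under the limit in one screen only, or viability under 70%; inactive = Her2 level above the set limit.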

How the values were obtained:
[1] = Her2 expression decrease, cell viability multiplex – SKBR3 breast tumor cells, AlphaScreen, ATP viability, primary screen (AID 461); settings: SKBR3 Her2 protein level, 18-24 h, measured here: SKBR3 viability, ATP luminescence, at 10 µM;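 as to Her2 level: lower value means less Her2 protein in the cells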;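 as to viability: percent of carrier control wells set as 100% viability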
[2] = target: Receptor tyrosine-protein kinase erbB-2 (Homo sapiens) (UniProt P04626); test: as above; settings: 18-24 h, at 10 µM, stronger effect = lower value
Chain of Receptor tyrosine-protein kinase erbB-2 (Homo sapiens) (P04626 whole entry, looked up): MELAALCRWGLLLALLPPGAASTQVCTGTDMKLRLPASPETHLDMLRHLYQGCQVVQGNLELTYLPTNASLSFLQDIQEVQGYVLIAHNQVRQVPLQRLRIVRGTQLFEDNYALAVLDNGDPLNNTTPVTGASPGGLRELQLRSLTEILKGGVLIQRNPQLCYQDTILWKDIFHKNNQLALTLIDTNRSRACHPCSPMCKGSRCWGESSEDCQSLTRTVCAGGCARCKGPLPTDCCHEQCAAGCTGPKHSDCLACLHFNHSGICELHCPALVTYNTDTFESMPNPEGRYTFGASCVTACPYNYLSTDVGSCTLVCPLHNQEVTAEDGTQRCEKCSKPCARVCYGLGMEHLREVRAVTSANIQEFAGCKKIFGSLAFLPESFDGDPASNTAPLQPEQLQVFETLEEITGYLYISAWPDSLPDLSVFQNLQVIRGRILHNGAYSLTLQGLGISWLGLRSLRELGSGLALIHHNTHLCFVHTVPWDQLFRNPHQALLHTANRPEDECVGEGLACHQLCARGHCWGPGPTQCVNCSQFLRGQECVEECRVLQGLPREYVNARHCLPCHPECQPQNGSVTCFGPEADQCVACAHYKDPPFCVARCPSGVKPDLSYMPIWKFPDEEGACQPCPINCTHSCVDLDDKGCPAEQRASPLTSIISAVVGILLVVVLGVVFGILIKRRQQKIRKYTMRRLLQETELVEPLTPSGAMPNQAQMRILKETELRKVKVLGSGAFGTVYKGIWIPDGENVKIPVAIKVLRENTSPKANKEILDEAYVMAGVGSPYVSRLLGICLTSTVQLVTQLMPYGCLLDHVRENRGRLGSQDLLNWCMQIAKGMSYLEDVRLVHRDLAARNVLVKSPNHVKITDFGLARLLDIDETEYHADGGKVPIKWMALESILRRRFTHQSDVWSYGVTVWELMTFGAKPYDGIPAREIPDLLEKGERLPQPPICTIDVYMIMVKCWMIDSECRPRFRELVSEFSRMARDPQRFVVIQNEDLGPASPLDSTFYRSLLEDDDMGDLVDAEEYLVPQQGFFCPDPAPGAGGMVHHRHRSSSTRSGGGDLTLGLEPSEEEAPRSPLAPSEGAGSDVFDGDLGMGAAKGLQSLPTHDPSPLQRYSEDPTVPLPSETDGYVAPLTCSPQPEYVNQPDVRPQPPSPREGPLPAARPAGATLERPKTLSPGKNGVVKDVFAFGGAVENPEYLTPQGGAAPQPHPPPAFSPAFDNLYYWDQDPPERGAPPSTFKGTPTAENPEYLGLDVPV

[3] = reduced viability of SK-BR-3 breast cancer cells – cell-based, 24 h, human, pilot screen (AID 572;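 active = viability at or below 10% of carrier control in both of two separate runs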;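 also: compound exposure lasted between 18 and 24 h rather than exactly 24 h; 100% = carrier-treated control wells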); settings: SK-BR-3 viability, CellTiter-Glo luminescence, at 10 µM, stronger effect = lower value
[4] = HUVEC growth inhibition – cell-based, human, primary screen (AID 575;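 active = viability at or below 30% in both replicate assays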;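 also: 100% = median of untreated cell wells with 0.1% DMSO on each plate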); settings: HUVEC proliferation, CellTiter-Glo luminescence, 72 h; at 10 µM; stronger effect = lower value
[5] = H69AR cell proliferation blockers – human, duplicate replicates, primary screen (AID 580;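 active = viability at or under a set limit in both replicates, limit being median viability minus 3 SD, cut at about 48% in these data, passing the limit was not always enough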;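 also: 100% = mean luminescence of untreated wells and 0% = no signal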); settings: H69AR lung tumor cells viability, ATP luminescence, 72 h; at 10 µM; stronger effect = lower value
[6] = MRP1 drug-resistance reversers in H69AR cells – cell-based, doxorubicin co-treatment, pilot screen (AID 601;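 active = viability loss from added drug above about 55%, and viability with drug at most 40%, in both replicates, limit read from the data, passing the limit was not always enough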); settings: CellTiter-Glo, 72 h, at 10 µM; for differential viability (reversal): stronger effect = higher value
[7] = yeast transport mutant growth inhibition pilot in 384-well plates, post-Golgi transport modulator project (AID 636; in the data active = inhibition above about 31%); settings: absorbance 615 nm, about 18 h, stronger effect = higher value
[8] = growth suppression of yeast trafficking mutant, preliminary HTS, modulators of trafficking downstream of Golgi apparatus project, 1536-format plate, OD 615 nm (AID 637; in the data active = inhibition above about 30%); settings: yeast transport mutant growth, absorbance 615 nm, 18 h; stronger effect = higher value
[9] = S. cerevisiae growth inhibition in permissive medium (OD615), pilot counter-assay for S. cerevisiae lifespan shortening project, permissive growth control (AID 705;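 active = growth inhibition above 25% in both replicates, a cutoff set 3 SD above the mean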); settings: OD615, 24 h, at 10 µM, stronger effect = higher value
[10] = S. cerevisiae growth inhibition in restrictive medium, OD615, pilot screen, restrictive growth control, yeast lifespan reduction project (AID 706;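 active = growth inhibition above a set limit, 3 SD over mean compound inhibition, in both replicates, cut at about 43% in these data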;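 also: modified DeaD lifespan yeast strain shifted to restrictive glucose medium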); settings: OD615, 48 h, at 10 µM, stronger effect = higher value
[11] = doxorubicin toxicity protection in MRP-1 cells – H69AR cells, CellTiter-Glo, duplicate, MRP-1 activator project, pilot screen (AID 807;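 active = viability increase at or above a cutoff of the median across tested compounds plus 3 SD, cut at about 8.5% in these data, passing the limit was not always enough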;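 also: compound pretreatment 18-22 h then 72 h combined with doxorubicin; 0% = doxorubicin alone and 100% = vehicle without doxorubicin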); settings: H69AR viability with doxorubicin, CellTiter-Glo luminescence; at 10 µM; stronger effect = higher value
[12] = viability of HCT116 without oncogenic beta-catenin – human colon tumor cells, pilot screen (AID 823;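 active = cell viability at or below a set limit in both duplicate runs, the limit being the all-compound median minus 4 SD, cut at about 23% in these data, passing the limit was not always enough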;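 also: 0% = wells killed by 20 µM Hyamine and 100% = untreated DMSO cell wells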); settings: HCT116 beta-catenin knockout viability, CellTiter-Glo, 60 h; at 10 µM; stronger effect = lower value
[13] = viability of PTEN-null HCT116 cells – cell-based, HCT116 clonal line, CellTiter-Glo, pilot screen (AID 824;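 active = viability at or below 27.92% in each of two runs, the all-compound median minus 4 SD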;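 also: 0% = 20 µM Hyamine control and 100% = vehicle cell control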); settings: HCT116 PTEN-deleted viability, 60 h, at 10 µM, stronger effect = lower value
[14] = RAM pathway blockade in budding yeast – dse1pr::URA3 reporter, 5-FOA selection, pilot screen (AID 869;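 active = inhibition over a set limit, the all-compound mean plus 3 SD, in both replicate runs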;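 also: 0% = DMSO wells with no growth and 100% = 10 µM 1-NA-PP1 with full growth; RAM network block rescues cells from 5-FOA so hits raise OD615 growth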); settings: S. cerevisiae dse1pr::URA3 5-FOA growth, OD615, 2 d; at 10 µM; stronger effect = higher value; strain carries analog-sensitive mutant Cbk1 kinase
[15] = RAM signaling pathway blockade in yeast – S. cerevisiae, Pdr1DBD-CYC8 efflux-inhibited sensitized strain, primary screen (AID 1298;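 active = RAM network inhibition above 8.4% in each of two replicates, 3 SD over the compound average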;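 also: 0% = DMSO untreated cells without growth and 100% = 10 µM 1-NA-PP1 full growth; higher means more yeast growth rescued from 5-FOA killing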); settings: S. cerevisiae cbk1-as DSE1-URA3 strain, 5-FOA growth OD615, 2 d; at 50 µM; stronger effect = higher value
[16] = H69AR cells + 2 uM doxorubicin, measured here: viability with 2 uM doxorubicin, stronger effect = lower value
[17] = H69AR cells, compound alone cytotoxicity

c1ccc(C(Cc2nc(-c3ccccn3)no2)c2ccccc2)cc1
inactive: Her2 level [2] 94% | viability [3] 96% | viability [4] 92.8% | viability [5] 95.2% | differential viability (reversal) ([6]; H69AR cells + 2 uM doxorubicin) -11.8% | inhibition [7] -4.03% | inhibition [8] 1.8% | growth inhibition [9] -9.91% | growth inhibition [10] 12.9% | viability increase [11] -2.01% | viability [12] 89.7% | viability [13] 82.5% | inhibition [14] 1.98% | RAM network inhibition [15] 6.08%
96%: viability [1]
95.2%: viability [6, 17]
107%: viability [6, 16]

COc1ccc(S(=O)(=O)NCc2ccc3c(c2)OCO3)cc1C(=O)O
93.4%: viability [6, 16]
96.5%: viability [1]
inactive: Her2 level [2] 84.5% | viability [3] 96.5% | viability [4] 109% | viability [5] 90.1% | differential viability (reversal) ([6]; H69AR cells + 2 uM doxorubicin) -3.31% | inhibition [7] -4.36% | inhibition [8] -0.33% | growth inhibition [9] -4.53% | growth inhibition [10] -6.08% | viability increase [11] -0.34% | viability [12] 96.9% | viability [13] 95.4% | inhibition [14] 1.89% | RAM network inhibition [15] 5.84%
90.1%: viability [6, 17]

COc1ccc(CNC(=O)c2cnc3n(c2=O)CCS3)cc1
97.9%: viability [6, 16]
inactive: Her2 level [2] 87.5% | viability [3] 81.5% | viability [4] 90.6% | viability [5] 94.9% | differential viability (reversal) ([6]; H69AR cells + 2 uM doxorubicin) -3.02% | inhibition [7] -3.87% | inhibition [8] -2.17% | growth inhibition [9] 5.72% | growth inhibition [10] 4.27% | viability increase [11] -1.21% | viability [12] 95.8% | viability [13] 98.3% | inhibition [14] 3.5% | RAM network inhibition [15] 2.5%
94.9%: viability [6, 17]
81.5%: viability [1]

CCCn1c(NCc2cc(C)ccc2O)nc2ccccc21
77.9%: viability [6, 17]
inactive: Her2 level [2] 106% | viability [3] 94.5% | viability [4] 69.4% | viability [5] 77.9% | differential viability (reversal) ([6]; H69AR cells + 2 uM doxorubicin) 1.94% | inhibition [7] -1.73% | inhibition [8] 9.68% | growth inhibition [9] -4.45% | growth inhibition [10] -8.17% | viability increase [11] -4.6% | viability [12] 53.6% | viability [13] 60.1% | inhibition [14] -0.08% | RAM network inhibition [15] 0.33%
76%: viability [6, 16]
94.5%: viability [1]

COc1cc2[nH]c(=O)n(CCCCCC(=O)N3CCN(c4ccccn4)CC3)c(=O)c2cc1OC
inactive: Her2 level [2] 92.5% | viability [3] 104% | viability [4] 100% | viability [5] 89.3% | differential viability (reversal) ([6]; H69AR cells + 2 uM doxorubicin) -2.77% | inhibition [7] -5.95% | inhibition [8] -4.83% | growth inhibition [9] -9.93% | growth inhibition [10] -5.11% | viability increase [11] -4.76% | viability [12] 73.2% | inhibition [14] 1.7% | RAM network inhibition [15] 3.23%
89.3%: viability [6, 17]
92.1%: viability [6, 16]
104%: viability [1]

O=c1c(-c2ccccc2)coc2c(CN3CCOCC3)c(O)ccc12
110%: viability [1]
100%: viability [6, 16]
99%: viability [6, 17]
inactive: Her2 level [2] 105% | viability [3] 110% | viability [4] 96.4% | viability [5] 99% | differential viability (reversal) ([6]; H69AR cells + 2 uM doxorubicin) -1.39% | inhibition [7] 0.95% | inhibition [8] -7.87% | growth inhibition [9] -9.23% | growth inhibition [10] 4.11% | viability increase [11] -4.13% | viability [12] 91.7% | viability [13] 99.7% | inhibition [14] 0.58% | RAM network inhibition [15] -0.61%

CCOCCCNC(=O)C(c1ccccc1)N(Cc1ccc2c(c1)OCO2)C(=O)CNC(C)=O (configuration not stated)
102%: viability [6, 16]
inactive: Her2 level [2] 108% | viability [3] 100% | viability [4] 97.7% | viability [5] 105% | differential viability (reversal) ([6]; H69AR cells + 2 uM doxorubicin) 2.97% | inhibition [7] -6.3% | inhibition [8] 1.59% | growth inhibition [9] 3.28% | growth inhibition [10] -2.68% | viability increase [11] -3.36% | viability [12] 98.6% | inhibition [14] 0.43% | RAM network inhibition [15] 1.52%
100%: viability [1]
105%: viability [6, 17]

Oc1ccc2ccccc2c1CN1CCN(c2ccccc2F)CC1
inactive: Her2 level [2] 90% | viability [3] 110% | viability [4] 90.1% | viability [5] 76.6% | differential viability (reversal) ([6]; H69AR cells + 2 uM doxorubicin) 3.1% | inhibition [7] -3.47% | inhibition [8] -0.33% | growth inhibition [9] -13.8% | growth inhibition [10] -10.6% | viability increase [11] -5.72% | viability [12] 95.4% | viability [13] 93.9% | inhibition [14] 0.72% | RAM network inhibition [15] 0.16%
73.5%: viability [6, 16]
110%: viability [1]
76.6%: viability [6, 17]

c1nc(NCC2(N3CCOCC3)CCCCC2)c2ccsc2n1
inactive: Her2 level [2] 93% | viability [3] 82.5% | viability [4] 97.7% | viability [5] 98.6% | differential viability (reversal) ([6]; H69AR cells + 2 uM doxorubicin) -0.545% | inhibition [7] -5.27% | inhibition [8] -2.54% | growth inhibition [9] -25.4% | growth inhibition [10] 3.08% | viability increase [11] -3.33% | viability [12] 78.8% | inhibition [14] 1.14% | RAM network inhibition [15] 8.05%
82.5%: viability [1]
98.6%: viability [6, 17]
99.2%: viability [6, 16]

COc1ccc(CN2C(=O)CN=C2Nc2ccc(C)cc2C)cc1
84.9%: viability [6, 17]
77.8%: viability [6, 16]
inactive: Her2 level [2] 91% | viability [3] 85% | viability [4] 103% | viability [5] 84.9% | differential viability (reversal) ([6]; H69AR cells + 2 uM doxorubicin) 7.04% | inhibition [7] -3.82% | inhibition [8] -0.73% | growth inhibition [9] -7.07% | growth inhibition [10] -12.2% | viability increase [11] -1.49% | viability [12] 101% | viability [13] 89.4% | inhibition [14] 3.82% | RAM network inhibition [15] 5.11%
85%: viability [1]
